The full data set covers some 7,900 targets. This sample favours those with a hit. About 0.6% of all pairs of compound and target were hits.
Columns and labels:
Assay in all cases: log2 fold change, soluble protein after heating vs DMSO (PISA); higher = thermal stabilisation; K562 cells, 10 uM, 30 min; active = over 0.2 and 3.5 SD of the protein, either way, in both replicates (recomputed)
[1] = compound: CC[C@@H]1C(=O)N(C)c2cnc(Nc3ccc(C(=O)NC4CCN(C)CC4)cc3OC)nc2N1C1CCCC1
Summary of the method: (§1)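 For each measurement, 10 μM compound was applied for 30 min to K562 cells at 2×10^6 cells/mL. Aliquots were heated for 3 min across 48°C-58°C, pooled, and extracted in PBS with 0.5% NP-40 at 4°C; the supernatant after 21,000xg for 90 min was soluble protein. This was quantified by TMTpro 16plex LC-MS/MS with channel sums equalised, and thermal stability was reported relative to control samples from duplicates, on a log2 fold-change scale.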

volasertib = compound: CC[C@@H]1C(=O)N(C)c2cnc(Nc3ccc(C(=O)N[C@H]4CC[C@H](N5CCN(CC6CC6)CC5)CC4)cc3OC)nc2N1C(C)C [volasertib]
Summary of the method: as §1

[2] = compound: CC[C@H](C)N1C=C(C2=C(C=C(C=C21)C3=CN=C(C=C3)N4CCNCC4)C(=O)NCC5=C(C=C(NC5=O)C)C)C
Summary of the method: as §1

epoxomicin = compound: CC[C@H](C)[C@@H](C(=O)N[C@@H]([C@@H](C)O)C(=O)N[C@@H](CC(C)C)C(=O)[C@]1(CO1)C)NC(=O)[C@H]([C@@H](C)CC)N(C)C(=O)C [epoxomicin]
Summary of the method: as §1

[3] = compound: CCn1c(C(=O)N(C2CC2)C2CC2)cc2c3c(ncn3C)c(Nc3cc(C)n(C)n3)nc21
Summary of the method: as §1

[4] = compound: CCn1cc(-c2ccnc3[nH]c(-c4cccc(CN(C)C)c4)cc23)c(-c2ccc(NC(=O)N(C)C)cc2)n1
Summary of the method: as §1

[5] = compound: CN(C)CC(=O)Nc1ccc2[nH]c(=O)c3ccccc3c2c1
Summary of the method: as §1

rosiglitazone = compound: CN(CCOC1=CC=C(C=C1)C[C@H]2C(=O)NC(=O)S2)C3=CC=CC=N3 (racemic) [rosiglitazone]
Summary of the method: as §1

[6] = compound: CN1C2=C(C3=C1C(=O)N(N=C3)CC4=CC(=CC=C4)N)SC(=C2)S(=O)C
Summary of the method: as §1

[7] = compound: CN1CCC(CNc2ccc3ncc(-c4cccc(OC(F)(F)F)c4)n3n2)CC1
Summary of the method: as §1

Measured: log2 fold change

SEC23IP (UniProt Q9Y6Y8)
inactive: [1] -0.069 | volasertib -0.005 | [2] 0.032 | epoxomicin -0.009 | [3] -0.101 | [4] -0.057 | [5] 0.012 | rosiglitazone 0.289 | [6] -0.008 | [7] -0.133

RPL31 (UniProt P62899)
inactive: [1] 0.212 | volasertib 0.457 | [2] 0.01 | epoxomicin -0.238 | [3] 0.036 | [4] 0.216 | [5] -0.108 | rosiglitazone -0.124 | [6] 0.251 | [7] 0.259

RUNX1 isoform 8 (UniProt Q01196)
inactive: [1] -0.331 | [2] 0.086 | epoxomicin -0.206 | [3] 0.035 | [4] -0.089 | [5] 0.06 | rosiglitazone 0.032 | [6] -0.027 | [7] -0.102
active: volasertib -0.434

SETMAR (UniProt Q53H47)
inactive: [1] -0.071 | volasertib -0.045 | [2] 0.058 | epoxomicin 0.045 | [3] -0.047 | [4] 0.015 | [5] 0.012 | rosiglitazone 0.005 | [6] -0.045 | [7] 0.108

RPS4X (UniProt P62701)
inactive: [1] 0.173 | volasertib 0.419 | [2] 0.056 | epoxomicin -0.22 | [3] 0.032 | [4] 0.108 | [5] -0.089 | rosiglitazone -0.086 | [6] 0.177 | [7] 0.148

RNF187 (UniProt Q5TA31)
inactive: [1] 0.155 | volasertib 0.074 | [2] 0.061 | epoxomicin 0.15 | [3] -0.061 | [4] 0.002 | [5] 0.24 | rosiglitazone 0.004 | [6] -0.104 | [7] -0.073

RELA (UniProt Q04206)
inactive: [1] -0.063 | [2] 0.013 | epoxomicin 0.025 | [3] 0.027 | [4] -0.043 | [5] -0.019 | rosiglitazone 0.039 | [6] -0.009 | [7] -0.011
active: volasertib -0.263

RNASEH2A (UniProt O75792)
Sequence of UniProt O75792 (O75792 whole entry, looked up): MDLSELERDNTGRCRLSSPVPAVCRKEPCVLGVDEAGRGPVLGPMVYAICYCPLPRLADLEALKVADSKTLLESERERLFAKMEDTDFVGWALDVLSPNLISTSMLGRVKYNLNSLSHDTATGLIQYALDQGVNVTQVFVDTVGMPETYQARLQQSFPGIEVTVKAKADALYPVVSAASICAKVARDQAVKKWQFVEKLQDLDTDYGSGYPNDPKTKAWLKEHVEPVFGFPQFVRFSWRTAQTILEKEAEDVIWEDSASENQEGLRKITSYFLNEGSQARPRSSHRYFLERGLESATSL
inactive: [1] -0.062 | volasertib -0.075 | [2] 0.068 | epoxomicin 0.061 | [3] -0.002 | [4] -0.061 | [5] -0.118 | rosiglitazone 0.013 | [6] -0.019
active: [7] -0.394

SDCBP (UniProt O00560)
Sequence of UniProt O00560 (O00560 whole entry, looked up): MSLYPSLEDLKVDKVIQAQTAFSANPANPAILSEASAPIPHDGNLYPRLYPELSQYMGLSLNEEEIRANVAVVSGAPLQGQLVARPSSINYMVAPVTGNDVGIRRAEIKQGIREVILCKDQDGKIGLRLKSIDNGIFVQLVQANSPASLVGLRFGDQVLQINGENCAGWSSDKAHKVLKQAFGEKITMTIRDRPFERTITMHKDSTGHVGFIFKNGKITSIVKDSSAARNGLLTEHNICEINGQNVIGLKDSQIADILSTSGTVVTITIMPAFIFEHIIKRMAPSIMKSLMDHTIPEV
inactive: [1] -0.223 | volasertib -0.249 | [2] 0.01 | epoxomicin -0.043 | [3] 0.059 | [4] -0.01 | [5] -0.061 | rosiglitazone -0.008 | [6] 0.045 | [7] -0.229

RBM33 (UniProt Q96EV2)
Sequence of UniProt Q96EV2 (Q96EV2 whole entry, looked up): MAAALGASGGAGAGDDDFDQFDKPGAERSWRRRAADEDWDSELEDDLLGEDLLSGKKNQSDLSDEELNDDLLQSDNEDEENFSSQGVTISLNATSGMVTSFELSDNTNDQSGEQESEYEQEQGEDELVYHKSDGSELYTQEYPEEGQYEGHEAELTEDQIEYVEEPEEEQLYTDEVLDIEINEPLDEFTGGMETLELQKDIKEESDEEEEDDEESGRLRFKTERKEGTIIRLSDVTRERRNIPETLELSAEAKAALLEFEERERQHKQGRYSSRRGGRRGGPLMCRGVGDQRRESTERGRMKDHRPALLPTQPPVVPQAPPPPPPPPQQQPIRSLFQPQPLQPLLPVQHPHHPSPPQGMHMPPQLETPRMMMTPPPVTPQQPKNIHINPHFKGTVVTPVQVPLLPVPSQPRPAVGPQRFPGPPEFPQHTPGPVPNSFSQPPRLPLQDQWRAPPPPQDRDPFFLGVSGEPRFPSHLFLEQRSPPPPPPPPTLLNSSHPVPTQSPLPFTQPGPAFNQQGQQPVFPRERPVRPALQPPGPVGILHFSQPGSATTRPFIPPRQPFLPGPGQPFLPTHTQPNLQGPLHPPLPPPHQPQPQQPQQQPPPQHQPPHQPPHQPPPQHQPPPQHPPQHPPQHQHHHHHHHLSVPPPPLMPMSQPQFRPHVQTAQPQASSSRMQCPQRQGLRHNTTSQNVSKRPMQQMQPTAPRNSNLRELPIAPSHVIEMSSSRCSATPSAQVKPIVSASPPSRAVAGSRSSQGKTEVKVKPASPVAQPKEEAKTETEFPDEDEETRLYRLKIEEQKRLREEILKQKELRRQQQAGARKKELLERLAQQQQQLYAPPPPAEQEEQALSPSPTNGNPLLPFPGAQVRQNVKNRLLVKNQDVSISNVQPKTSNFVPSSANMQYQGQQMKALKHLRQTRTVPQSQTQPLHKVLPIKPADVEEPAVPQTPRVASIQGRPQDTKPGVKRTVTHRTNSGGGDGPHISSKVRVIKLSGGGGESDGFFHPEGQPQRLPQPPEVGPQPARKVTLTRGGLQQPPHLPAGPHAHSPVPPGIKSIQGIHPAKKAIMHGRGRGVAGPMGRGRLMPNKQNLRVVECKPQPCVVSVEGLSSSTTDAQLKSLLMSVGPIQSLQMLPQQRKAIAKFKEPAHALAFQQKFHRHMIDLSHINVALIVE
inactive: [1] -0.101 | volasertib -0.105 | [2] 0.035 | epoxomicin 0.022 | [3] 0.012 | [4] -0.005 | [5] -0.025 | rosiglitazone -0.024 | [6] 0.023 | [7] 0.004

SEC16A isoform 5 (UniProt O15027)
Sequence of UniProt O15027 (O15027 whole entry, looked up): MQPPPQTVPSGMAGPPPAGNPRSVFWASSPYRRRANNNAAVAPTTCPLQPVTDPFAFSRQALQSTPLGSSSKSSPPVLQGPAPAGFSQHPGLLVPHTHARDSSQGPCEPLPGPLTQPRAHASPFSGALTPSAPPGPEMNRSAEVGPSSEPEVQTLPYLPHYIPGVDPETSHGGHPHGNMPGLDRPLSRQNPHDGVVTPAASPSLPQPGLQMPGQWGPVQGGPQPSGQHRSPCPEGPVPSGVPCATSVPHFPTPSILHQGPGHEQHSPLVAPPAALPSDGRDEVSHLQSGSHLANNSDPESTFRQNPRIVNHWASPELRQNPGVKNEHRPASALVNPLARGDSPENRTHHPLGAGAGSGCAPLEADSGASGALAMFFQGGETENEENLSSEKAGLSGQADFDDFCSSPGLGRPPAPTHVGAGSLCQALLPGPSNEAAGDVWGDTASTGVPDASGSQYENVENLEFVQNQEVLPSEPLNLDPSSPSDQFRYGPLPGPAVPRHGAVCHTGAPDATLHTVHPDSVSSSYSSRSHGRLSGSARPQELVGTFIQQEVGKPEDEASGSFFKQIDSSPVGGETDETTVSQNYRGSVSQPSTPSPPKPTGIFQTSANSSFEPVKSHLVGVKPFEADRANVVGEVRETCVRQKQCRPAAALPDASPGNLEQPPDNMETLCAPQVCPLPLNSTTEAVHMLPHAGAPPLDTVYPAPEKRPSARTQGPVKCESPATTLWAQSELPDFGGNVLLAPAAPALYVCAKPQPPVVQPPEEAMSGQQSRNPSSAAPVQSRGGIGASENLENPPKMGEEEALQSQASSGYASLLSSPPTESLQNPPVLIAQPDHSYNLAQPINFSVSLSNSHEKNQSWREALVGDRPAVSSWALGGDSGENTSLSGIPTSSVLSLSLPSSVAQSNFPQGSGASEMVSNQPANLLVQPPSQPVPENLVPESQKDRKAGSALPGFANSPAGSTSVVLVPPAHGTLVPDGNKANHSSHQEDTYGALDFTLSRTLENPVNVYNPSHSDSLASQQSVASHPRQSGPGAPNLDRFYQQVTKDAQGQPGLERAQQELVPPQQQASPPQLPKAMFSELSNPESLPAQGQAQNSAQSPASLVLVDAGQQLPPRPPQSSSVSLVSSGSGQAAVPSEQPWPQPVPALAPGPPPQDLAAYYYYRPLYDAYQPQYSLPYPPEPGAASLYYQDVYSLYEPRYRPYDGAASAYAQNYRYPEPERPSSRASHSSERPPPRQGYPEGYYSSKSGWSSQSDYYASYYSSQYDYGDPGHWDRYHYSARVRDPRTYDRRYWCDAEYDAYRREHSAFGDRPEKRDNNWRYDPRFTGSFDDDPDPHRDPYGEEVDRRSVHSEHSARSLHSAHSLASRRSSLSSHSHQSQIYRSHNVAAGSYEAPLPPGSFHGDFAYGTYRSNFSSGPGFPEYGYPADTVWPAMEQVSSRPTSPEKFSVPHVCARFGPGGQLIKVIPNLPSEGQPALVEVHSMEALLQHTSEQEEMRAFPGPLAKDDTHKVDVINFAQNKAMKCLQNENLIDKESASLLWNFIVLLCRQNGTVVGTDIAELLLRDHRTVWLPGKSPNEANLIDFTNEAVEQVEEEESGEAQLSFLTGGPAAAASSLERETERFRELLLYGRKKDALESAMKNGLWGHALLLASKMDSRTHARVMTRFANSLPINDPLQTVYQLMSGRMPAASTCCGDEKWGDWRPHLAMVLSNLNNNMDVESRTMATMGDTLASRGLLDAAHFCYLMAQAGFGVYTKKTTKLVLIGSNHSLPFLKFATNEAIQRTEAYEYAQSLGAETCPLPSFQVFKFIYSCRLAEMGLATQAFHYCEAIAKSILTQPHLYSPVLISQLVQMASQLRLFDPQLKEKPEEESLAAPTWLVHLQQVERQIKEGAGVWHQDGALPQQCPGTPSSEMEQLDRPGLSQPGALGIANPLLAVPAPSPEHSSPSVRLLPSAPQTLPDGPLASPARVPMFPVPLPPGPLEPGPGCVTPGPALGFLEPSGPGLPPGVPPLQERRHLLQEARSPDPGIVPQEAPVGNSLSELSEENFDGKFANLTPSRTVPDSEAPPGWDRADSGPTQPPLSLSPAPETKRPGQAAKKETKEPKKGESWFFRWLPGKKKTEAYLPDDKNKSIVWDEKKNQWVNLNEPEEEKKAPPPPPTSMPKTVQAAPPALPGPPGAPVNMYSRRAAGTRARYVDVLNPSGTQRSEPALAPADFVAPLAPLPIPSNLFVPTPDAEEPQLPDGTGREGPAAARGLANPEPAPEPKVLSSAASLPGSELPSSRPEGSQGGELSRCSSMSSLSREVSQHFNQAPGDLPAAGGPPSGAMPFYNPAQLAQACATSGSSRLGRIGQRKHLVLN
inactive: [1] -0.058 | volasertib -0.271 | [2] 0.051 | epoxomicin -0.04 | [3] -0.146 | [4] -0.048 | [5] 0.1 | rosiglitazone 0.06 | [6] 0.078 | [7] -0.047

RPS27A (UniProt P62979)
inactive: [1] -0.061 | volasertib 0.36 | [2] 0.05 | epoxomicin -0.078 | [3] 0.021 | [4] 0.033 | [5] -0.153 | rosiglitazone -0.145 | [6] 0.155 | [7] 0.194

RCC1 isoform 2 (UniProt P18754)
inactive: [1] -0.037 | volasertib -0.063 | [2] 0.044 | epoxomicin 0.118 | [3] -0.185 | [4] -0.02 | [5] 0.168 | rosiglitazone 0.053 | [6] -0.09 | [7] 0.11

RPS16 (UniProt P62249)
inactive: [1] 0.125 | volasertib 0.388 | [2] 0.044 | epoxomicin -0.118 | [3] 0.026 | [4] 0.124 | [5] -0.085 | rosiglitazone -0.072 | [6] 0.112 | [7] 0.1

SGPL1 (UniProt O95470)
Sequence of UniProt O95470 (O95470 whole entry, looked up): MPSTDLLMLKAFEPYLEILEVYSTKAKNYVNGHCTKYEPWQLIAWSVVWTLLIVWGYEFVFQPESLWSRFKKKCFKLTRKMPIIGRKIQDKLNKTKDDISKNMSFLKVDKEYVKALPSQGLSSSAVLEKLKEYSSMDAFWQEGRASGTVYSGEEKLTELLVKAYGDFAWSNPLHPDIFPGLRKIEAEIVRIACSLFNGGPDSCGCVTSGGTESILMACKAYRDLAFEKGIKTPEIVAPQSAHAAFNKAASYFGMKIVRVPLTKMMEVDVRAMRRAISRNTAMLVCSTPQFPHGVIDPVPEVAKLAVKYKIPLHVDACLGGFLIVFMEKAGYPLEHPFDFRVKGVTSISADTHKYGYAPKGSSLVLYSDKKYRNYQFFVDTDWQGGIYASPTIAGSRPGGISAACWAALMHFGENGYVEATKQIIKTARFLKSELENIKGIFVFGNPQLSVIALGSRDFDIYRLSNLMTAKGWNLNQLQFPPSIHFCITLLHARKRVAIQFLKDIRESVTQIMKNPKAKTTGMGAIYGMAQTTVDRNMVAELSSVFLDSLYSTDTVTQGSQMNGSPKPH
inactive: [1] 0 | volasertib -0.04 | [2] -0.002 | epoxomicin -0.066 | [3] 0.01 | [4] 0.009 | [5] -0.023 | rosiglitazone -0.061 | [6] 0.047 | [7] 0.189

RNPS1 (UniProt Q15287)
inactive: [1] 0.062 | volasertib -0.155 | [2] 0.049 | epoxomicin -0.126 | [3] -0.043 | [4] -0.008 | [5] 0.031 | rosiglitazone -0.08 | [6] 0.016 | [7] 0.006

RBM27 (UniProt Q9P2N5)
active: volasertib -0.296
inactive: [1] -0.141 | [2] 0.014 | epoxomicin 0.014 | [3] -0.11 | [4] 0.001 | [5] 0.027 | rosiglitazone 0.055 | [6] -0.013 | [7] -0.068

RPTOR (UniProt Q8N122)
active: volasertib -0.237
inactive: [1] -0.116 | [2] 0.064 | epoxomicin 0.034 | [3] 0.001 | [4] -0.08 | [5] 0.03 | rosiglitazone 0.034 | [6] -0.037 | [7] -0.197

SERPINA7 (UniProt P05543)
active: epoxomicin -0.68
inactive: [1] 0.055 | volasertib 0.309 | [2] 0.044 | [3] 0.073 | [4] 0.036 | [5] -0.123 | rosiglitazone -0.014 | [6] 0.255 | [7] 0.279

SCD (UniProt O00767)
inactive: [1] 0 | volasertib 0.009 | [2] -0.063 | epoxomicin 0.109 | [3] 0.103 | [4] 0.036 | [5] 0.008 | rosiglitazone -0.023 | [6] 0.025 | [7] 0.095

RAB8B (UniProt Q92930)
inactive: [1] 0.036 | volasertib 0.033 | [2] -0.039 | epoxomicin 0.229 | [3] -0.011 | [4] 0.003 | [5] 0.013 | rosiglitazone 0.085 | [6] -0.05 | [7] 0.227

RRP9 (UniProt O43818)
inactive: [1] 0.09 | volasertib 0.148 | [2] -0.049 | epoxomicin -0.107 | [3] -0.017 | [4] 0.136 | [5] -0.113 | rosiglitazone -0.129 | [6] 0.039 | [7] 0.236

RPS3 (UniProt P23396)
inactive: [1] 0.147 | volasertib 0.34 | [2] 0.011 | epoxomicin -0.125 | [3] 0.033 | [4] 0.125 | [5] -0.071 | rosiglitazone -0.064 | [6] 0.085 | [7] 0.045

RRP12 (UniProt Q5JTH9)
inactive: [1] 0.246 | volasertib 0 | [2] 0.029 | epoxomicin 0.054 | [3] -0.036 | [4] -0.057 | [5] -0.046 | rosiglitazone 0.026 | [6] 0.066 | [7] 0.161

RPS15 (UniProt P62841)
inactive: [1] 0.2 | volasertib 0.294 | [2] -0.017 | epoxomicin -0.056 | [3] 0 | [4] 0.061 | [5] -0.099 | rosiglitazone -0.113 | [6] 0.164 | [7] 0.02

RPP25L (UniProt Q8N5L8)
inactive: [1] 0.144 | volasertib 0.115 | [2] -0.042 | epoxomicin -0.04 | [3] -0.052 | [4] 0.059 | [5] -0.074 | rosiglitazone -0.093 | [6] 0.061 | [7] 0.058

RAB3IL1 (UniProt Q8TBN0)
Sequence of UniProt Q8TBN0 (Q8TBN0 whole entry, looked up): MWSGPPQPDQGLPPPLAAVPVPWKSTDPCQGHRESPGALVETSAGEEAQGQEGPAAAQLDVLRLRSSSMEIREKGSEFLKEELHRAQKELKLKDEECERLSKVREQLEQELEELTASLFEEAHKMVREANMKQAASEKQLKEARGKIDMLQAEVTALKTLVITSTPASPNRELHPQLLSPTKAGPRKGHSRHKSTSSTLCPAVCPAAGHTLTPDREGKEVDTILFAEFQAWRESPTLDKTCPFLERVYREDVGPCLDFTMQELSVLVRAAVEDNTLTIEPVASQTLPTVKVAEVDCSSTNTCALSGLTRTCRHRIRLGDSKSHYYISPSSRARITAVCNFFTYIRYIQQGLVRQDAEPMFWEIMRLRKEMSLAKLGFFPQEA
inactive: [1] -0.018 | volasertib -0.136 | [2] -0.001 | epoxomicin -0.001 | [3] -0.014 | [4] -0.15 | [5] 0.009 | rosiglitazone 0.029 | [6] -0.035 | [7] 0.013

SIRT2 (UniProt Q8IXJ6)
active: volasertib 0.624
inactive: [1] 0.077 | [2] 0.043 | epoxomicin -0.015 | [3] -0.017 | [4] -0.038 | [5] 0.009 | rosiglitazone 0.033 | [6] -0.041 | [7] -0.025

SEPTIN5 (UniProt Q99719)
inactive: [1] 0.03 | volasertib 0.047 | [2] -0.003 | epoxomicin -0.025 | [3] 0.016 | [4] -0.052 | [5] -0.019 | rosiglitazone 0.032 | [6] -0.09 | [7] -0.009

RNF2 (UniProt Q99496)
active: [2] -0.307
inactive: [1] -0.045 | volasertib -0.169 | epoxomicin 0.168 | [3] 0.1 | [4] 0.012 | [5] 0.007 | rosiglitazone 0.036 | [6] 0.063 | [7] -0.03
